This is part of a sample that, as a whole, favours compounds with a hit. Of some 83,000 tested, about 20% had one in any assay.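 The endpoint reported here, percent growth, reads 100 for growth as untreated, 0 for no net growth and -100 for all cells dead.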 Values without a mark were called inactive. Active and inactive are the calls of the source. The calls were made as follows: active = growth percent below 10; inactive = the rest.
Legend:
Assay in all cases: NCI-60 one-dose screen, 48 h (100 = growth as untreated, 0 = no growth, -100 = all killed)
Conditions in all cases: 10 µM unless noted
RPMI-8226 leukemia = tested on: RPMI-8226 leukemia
OVCAR-8 ovarian = tested on: OVCAR-8 ovarian
OVCAR-5 ovarian = tested on: OVCAR-5 ovarian
OVCAR-4 ovarian = tested on: OVCAR-4 ovarian
SK-OV-3 ovarian = tested on: SK-OV-3 ovarian
OVCAR-3 ovarian = tested on: OVCAR-3 ovarian
HS 578T breast = tested on: HS 578T breast
NCI/ADR-RES ovarian = tested on: NCI/ADR-RES ovarian
T-47D breast = tested on: T-47D breast
BT-549 breast = tested on: BT-549 breast
MDA-MB-435 melanoma = tested on: MDA-MB-435 melanoma
SW-620 colon = tested on: SW-620 colon
MCF7 breast = tested on: MCF7 breast
HCT-116 colon = tested on: HCT-116 colon
HCC-2998 colon = tested on: HCC-2998 colon
KM12 colon = tested on: KM12 colon
IGROV1 ovarian = tested on: IGROV1 ovarian

Row | SMILES | growth (RPMI-8226 leukemia) | growth (OVCAR-8 ovarian) | growth (OVCAR-5 ovarian) | growth (OVCAR-4 ovarian) | growth (SK-OV-3 ovarian) | growth (OVCAR-3 ovarian) | growth (HS 578T breast) | growth (NCI/ADR-RES ovarian) | growth (T-47D breast) | growth (BT-549 breast) | growth (MDA-MB-435 melanoma) | growth (SW-620 colon) | growth (MCF7 breast) | growth (HCT-116 colon) | growth (HCC-2998 colon) | growth (KM12 colon) | growth (IGROV1 ovarian)
1 | O=C(CSc1nc2sc3c(c2c(=O)n1-c1ccc(Cl)cc1)CCCC3)NNC(=O)Nc1ccc(Cl)c(C(F)(F)F)c1 | 0.887% (active) | 27.2% | 49.4% | 16% | 74.9% | 4.44% (active) | 69.4% | 61% | -34.2% (active) | 69% | 46.8% | 4.66% (active) | 18.6% | 13.6% | 42.4% | 25.9% | –
2 | Fc1ccc(-c2cc3nc(C(Cl)Cl)nc(-c4ccccc4)n3n2)cc1 | -16.1% (active) | 8.61% (active) | -20.3% (active) | -16.9% (active) | -18.6% (active) | -43.1% (active) | -18% (active) | 10.6% | 22.1% | 46.5% | 6.42% (active) | -50.2% (active) | 8.55% (active) | -54.7% (active) | -47.1% (active) | -37.7% (active) | –
3 | Nc1c(C(=O)Nc2ccc(C(F)(F)F)cc2)sc2nc(-c3cnccn3)cc(-c3cccs3)c12 | 72.2% | 66.7% | 102% | 63.5% | 88.1% | 96% | 70.3% | 78.2% | 90.3% | 22.5% | 95.4% | 103% | 75.8% | -62.1% (active) | 108% | 95.6% | –
4 | COc1cc2cc(Oc3ccc(NC(=O)c4cccc(C(F)(F)F)c4)cc3)c(C)nc2cc1OCCN1CCCCC1 | -10.4% (active) | 62.6% | 98.7% | 68.1% | 101% | – | 70% | 75.4% | – | 98.7% | -86.6% (active) | -71.7% (active) | 12.7% | 0.649% (active) | -17.7% (active) | – | 81.5%
5 | CNC(=O)c1cc(-c2ccc(NC(=O)Nc3ccc(N4CCOCC4)c(C(F)(F)F)c3)cc2)nc2cccnc12 | 9.25% (active) | 49.9% | 91.4% | 49.3% | 93.4% | – | 32.2% | 68.6% | 39.6% | 84.8% | – | 72.3% | 12.3% | 52.3% | 79.9% | – | 57.5%
6 | CS(=O)(=O)c1ccc(-c2nc3ccccn3c2C=Nc2ccc(Cl)cc2)cc1 | 77.1% | 86.3% | 83.6% | 88.2% | 96.9% | – | 104% | 62.3% | 65.4% | 74.3% | – | 63% | 87.7% | 52.1% | 95.8% | – | 78.4%
7 | COc1ccc(/C=C2\SC(=Nc3cc(C)[nH]n3)NC2=O)cc1 | 88.2% | 103% | 90.3% | 97.4% | 85.7% | 104% | 91.4% | 98.3% | 85.2% | 90.5% | 92.4% | 97.1% | 85.5% | 97.2% | 99.8% | 89.8% | –
8 | O=C(O)CCCCCN1C(=O)/C(=C/c2ccc(O)c(O)c2)SC1=S | 111% | 103% | 108% | 101% | 124% | 108% | 99.6% | 104% | 98% | 101% | 103% | 111% | 90.5% | 105% | 115% | – | –
9 | N#Cc1nc(-c2ccccc2)oc1N1CCC(CO)C1 (configuration not stated) | 103% | 103% | 93.2% | 99% | 121% | 104% | 96.1% | 106% | 83% | 95.3% | 95.7% | 98.4% | 49.8% | 107% | 115% | 101% | –
10 | OC1CCN(CCCOc2c3ccc(Cl)cc3nc3c2oc2ccccc23)CC1 | -15.1% (active) | 3.92% (active) | -4.92% (active) | 1.3% (active) | 7.92% (active) | 0.661% (active) | -6.78% (active) | 6.48% (active) | 11% | -2.71% (active) | -76.3% (active) | -19.8% (active) | -32.1% (active) | -34.9% (active) | -68% (active) | -16.1% (active) | –
11 | CCN1CCN(S(=O)(=O)c2oc(-c3ccc(Cl)cc3)nc2C#N)CC1 | 29% | 85% | 94.8% | 105% | 129% | – | 105% | 96% | – | 93.6% | 62.6% | -23.6% (active) | 31.3% | – | 115% | 91.7% | 7.89% (active)
12 | CC(C)NC(=O)c1cc(-c2ccc(NC(=O)Nc3ccc(N4CCOCC4)c(C(F)(F)F)c3)cc2)nc2cccnc12 | 14.3% | 63.7% | 88.1% | 71.7% | 88.5% | – | 9.42% (active) | 78.4% | – | 66.7% | 67.9% | 79.7% | 37.2% | 63.9% | 106% | – | 66.9%
13 | c1ccc2c(NCCCN3CCOCC3)c3oc4ccccc4c3nc2c1 | -14.4% (active) | -71.7% (active) | 1.26% (active) | 7.86% (active) | -9.67% (active) | – | 5.28% (active) | 7.98% (active) | 21.1% | 3.61% (active) | -11.9% (active) | -0.873% (active) | – | -20.1% (active) | -28% (active) | 2.04% (active) | -16.7% (active)
14 | COc1cc(OC)c(S(=O)(=O)NNC(=O)c2ccncc2)cc1C(=O)/C=C/c1ccc(C)cc1 | 20.3% | 88.3% | 110% | 91.3% | 101% | 81% | 80.5% | 107% | 72.7% | 6.18% (active) | 83.2% | 74.8% | 26.7% | 9.81% (active) | 91.6% | 54.8% | –
15 | COc1ccc(/C=N/NC(=O)c2[nH]c3ccc(Br)cc3c2-c2ccccc2)o1 | 12.5% | -12.2% (active) | 39.9% | 68% | 38.1% | – | 11.5% | 19.9% | 78.4% | -15.5% (active) | – | 21.6% | – | -18.8% (active) | 21.3% | 6.83% (active) | 19.7%
16 | C=CCSc1ccc2c(c1)C(N1CCNCC1)=Nc1ccccc1O2 | 63.2% [8.25 µM] | 92.5% [8.25 µM] | 85.4% [8.25 µM] | 83.1% [8.25 µM] | 88.2% [8.25 µM] | – | 72.1% [8.25 µM] | 87.9% [8.25 µM] | – | 106% [8.25 µM] | 68% [8.25 µM] | 73.4% [8.25 µM] | – | 55.1% [8.25 µM] | -14.8% [8.25 µM] (active) | – | 63.1% [8.25 µM]
17 | O=C1Nc2cc(Cl)ccc2/C1=C\c1ccc(OCc2ccc([N+](=O)[O-])cc2)cc1 | 55.6% | 78.8% | 93.3% | 43.6% | 98% | – | 60.9% | 73.3% | 51.9% | 77.5% | 80.2% | 76.8% | – | 68.2% | 82.8% | 64.6% | 64.5%
18 | CCCCCCNC(=O)Oc1ccc(/C(=C(/C)c2ccccc2)c2ccc(OCCN3CCCCCC3)cc2)cc1 | -27.7% (active) | 66.1% | 69.3% | 49.7% | 98.7% | – | 51.4% | 64.5% | 21.6% | 66.7% | – | -35.2% (active) | 13.6% | 23.8% | 56.7% | – | 51.4%
19 | O=C1C2=C(C(=O)c3c(O)cccc31)C(c1ccco1)c1sc(=O)[nH]c1S2 (configuration not stated) | 18.7% | 2.5% (active) | 11.7% | 24.3% | 115% | – | -10.4% (active) | 9.22% (active) | 23.6% | -96.8% (active) | -45.3% (active) | 13% | – | -2.88% (active) | 4.16% (active) | – | –
20 | CCN1C(=S)N(CC)C2C1NN=C1SC(c3ccccc3)=CC(=O)N12 (configuration not stated) | 107% | 99.4% | 107% | 115% | 110% | – | 114% | 99.6% | 108% | 106% | 59% | 111% | 95.4% | 104% | 111% | 94.3% | –
21 | COc1cccc(NC2=CC(=O)C(C)=C(C)C2=O)c1 | 17.5% | 16.9% | 101% | -1.68% (active) | – | 0.294% (active) | 112% | – | 47.7% | 127% | 7.25% (active) | 102% | 64.1% | 10.5% | – | 98.4% | –
22 | CCOC(=O)c1sc(NCC(=O)Nc2cccc([N+](=O)[O-])c2)c(C(=O)OCC)c1C | -31.6% (active) | 1.78% (active) | -13.7% (active) | -26% (active) | – | -4.13% (active) | -10.4% (active) | – | -10.9% (active) | -19.3% (active) | -82% (active) | 2.53% (active) | -4.78% (active) | 0.39% (active) | – | -9.01% (active) | -41% (active)
23 | COc1ccc([C@@H]2c3[nH]c4ccccc4c3CC3C(=O)N(C4CCN(Cc5c(F)cccc5F)CC4)CC(=O)N32)c(OC)c1 (some centres not stated) | 41.3% [5.26 µM] | 73.4% [5.26 µM] | 76.7% [5.26 µM] | 69.4% [5.26 µM] | – | 64.1% [5.26 µM] | 45.1% [5.26 µM] | – | – | 30.4% [5.26 µM] | 60% [5.26 µM] | 64.6% [5.26 µM] | 42.4% [5.26 µM] | -15.2% [5.26 µM] (active) | – | 58.1% [5.26 µM] | –
24 | O=C(Nc1nc2ccc(O)cc2s1)c1cccc(C(F)(F)F)c1 | 46.9% | 55.5% | 93.4% | 63.6% | – | 67.2% | 101% | – | 51.3% | 84.4% | 44.7% | 52.1% | 73.7% | 57.6% | – | 42.7% | 64.4%
25 | COC(=O)c1ccc(NC(=S)N2CCc3ccc([N+](=O)[O-])cc3C2)cc1O | 101% | 101% | 103% | 112% | 98.4% | – | 102% | 107% | 103% | 101% | 111% | 110% | – | 117% | 110% | 103% | –
26 | CSc1ccc2c(c1)N(C(=O)/C(C#N)=C/c1c[nH]c3ccccc13)c1ccccc1S2 | 21.3% | 52.4% | 63.1% | 59.5% | – | 37.5% | 37.8% | – | 29.9% | 55.8% | 11.7% | 34.5% | 23.1% | 24.3% | – | 24.5% | 40.2%

— PubChem BioAssay (NCI)
